# The supplement of paper PMC8728848
# The sample as a whole holds a higher share of the strongest signals than the screen did.
# B1: PfulAvr4 2 (Pseudocercospora fuligena) (protein)
# chain: HHHHHHDYKDDDDKAKPIKPFACPPKDFTTTKCQGPVDCLYANPLSCLGYIQCVCDDDACSTATPYAKSCPTGLAWVEKLKRCDGIKKSACPKKMYEGS
# Assays:
# Experiment in all cases: glycan array binding signal (z-score within array); higher = stronger binding
# Settings in all cases: glycan notation: IUPAC condensed, linker removed
# [1] = target: Fuc(a1-2)Gal(b1-3)GalNAc(b1-3)Gal(a1-4)Gal(b1-4)Glc
# Summary of the method: (§1)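 Arrays were curated from the Consortium for Functional Glycomics database, 3228 in total, and kept only where the protein sequence was available. Binding is expressed as a within-array Z-score. This score was averaged across arrays of the same protein sequence at different concentrations or buffers and across linkers, and negative values can be read as non-binding.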
# [2] = target: Fuc(a1-2)Gal(b1-4)GlcNAc(b1-2)Man(a1-3)[Fuc(a1-2)Gal(b1-4)GlcNAc(b1-2)Man(a1-6)]Man(b1-4)GlcNAc(b1-4)[Fuc(a1-6)]GlcNAc
# Summary of the method: as §1
# [3] = target: Fuc(a1-2)Gal(b1-4)[Fuc(a1-3)]GlcNAc(b1-2)[Fuc(a1-2)Gal(b1-4)[Fuc(a1-3)]GlcNAc(b1-4)]Man(a1-3)[Fuc(a1-2)Gal(b1-4)[Fuc(a1-3)]GlcNAc(b1-2)Man(a1-6)]Man(b1-4)GlcNAc(b1-4)GlcNAc
# Summary of the method: as §1
# [4] = target: Fuc(a1-2)Gal(b1-4)[Fuc(a1-3)]GlcNAc(b1-3)Gal(b1-4)[Fuc(a1-3)]GlcNAc
# Summary of the method: as §1
# [5] = target: Fuc(a1-2)Gal6S(b1-4)Glc
# Summary of the method: as §1
# [6] = target: Fuc(a1-2)[Gal(a1-3)]Gal(b1-4)GlcNAc(b1-6)GalNAc
# Summary of the method: as §1
# [7] = target: Fuc(a1-2)[GalNAc(a1-3)]Gal(b1-3)GalNAc(a1-3)[Fuc(a1-2)]Gal(b1-4)GlcNAc
# Summary of the method: as §1
# [8] = target: Gal(a1-4)Gal(b1-4)GlcNAc(b1-2)Man(a1-3)[Gal(a1-4)Gal(b1-4)GlcNAc(b1-2)Man(a1-6)]Man(b1-4)GlcNAc(b1-4)GlcNAc
# Summary of the method: as §1
# [9] = target: Gal(b1-3)GlcNAc(b1-2)Man
# Summary of the method: as §1
# [10] = target: Gal(b1-3)GlcNAc(b1-2)Man(a1-3)[GlcNAc(b1-4)][Gal(b1-3)GlcNAc(b1-2)Man(a1-6)]Man(b1-4)GlcNAc(b1-4)GlcNAc
# Summary of the method: as §1
# [11] = target: Gal(b1-3)GlcNAc(b1-2)[Gal(b1-3)GlcNAc(b1-6)]Man(a1-6)[Gal(b1-3)GlcNAc(b1-2)Man(a1-3)]Man(b1-4)GlcNAc(b1-4)GlcNAc
# Summary of the method: as §1
# [12] = target: Gal(b1-3)GlcNAc(b1-3)Gal(b1-4)Glc
# Summary of the method: as §1
# [13] = target: Gal(b1-3)GlcNAc(b1-3)Gal(b1-4)GlcNAc
# Summary of the method: as §1
# [14] = target: Gal(b1-3)[Fuc(a1-4)]GlcNAc
# Summary of the method: as §1
# [15] = target: Gal(b1-4)GlcNAc(b1-2)Man(a1-3)[GlcNAc(b1-2)Man(a1-6)]Man(b1-4)GlcNAc(b1-4)GlcNAc
# Summary of the method: as §1
# [16] = target: Gal(b1-4)GlcNAc(b1-2)Man(a1-3)[GlcNAc(b1-4)][Gal(b1-4)GlcNAc(b1-2)Man(a1-6)]Man(b1-4)GlcNAc(b1-4)GlcNAc
# Summary of the method: as §1
# [17] = target: Gal(b1-4)GlcNAc(b1-2)Man(a1-3)[Man(a1-6)]Man(b1-4)GlcNAc(b1-4)GlcNAc
# Summary of the method: as §1
# [18] = target: Gal(b1-4)GlcNAc(b1-2)[Gal(b1-4)GlcNAc(b1-4)]Man(a1-3)[Gal(b1-4)GlcNAc(b1-2)[Gal(b1-4)GlcNAc(b1-6)]Man(a1-6)]Man(b1-4)GlcNAc(b1-4)GlcNAc
# Summary of the method: as §1
# [19] = target: Gal(b1-4)GlcNAc(b1-3)Gal(b1-4)GlcNAc(b1-2)[Gal(b1-4)GlcNAc(b1-3)Gal(b1-4)GlcNAc(b1-6)]Man(a1-6)[Gal(b1-4)GlcNAc(b1-3)Gal(b1-4)GlcNAc(b1-2)Man(a1-3)]Man(b1-4)GlcNAc(b1-4)GlcNAc
# Summary of the method: as §1
# [20] = target: Gal(b1-4)GlcNAc(b1-3)Gal(b1-4)GlcNAc(b1-3)Gal(b1-4)GlcNAc(b1-3)Gal(b1-4)GlcNAc(b1-2)Man(a1-3)[Gal(b1-4)GlcNAc(b1-3)Gal(b1-4)GlcNAc(b1-3)Gal(b1-4)GlcNAc(b1-3)Gal(b1-4)GlcNAc(b1-2)Man(a1-6)]Man(b1-4)GlcNAc(b1-4)[Fuc(a1-6)]GlcNAc
# Summary of the method: as §1
# [21] = target: Gal(b1-4)GlcNAc(b1-3)[GlcNAc(b1-6)]Gal(b1-4)GlcNAc
# Summary of the method: as §1
# [22] = target: Gal3S(b1-3)GlcNAc
# Summary of the method: as §1
# [23] = target: Gal3S(b1-4)[Fuc(a1-3)]Glc6S
# Summary of the method: as §1
# [24] = target: GalNAc6S(b1-4)GlcNAc
# Summary of the method: as §1
# [25] = target: GlcNAc(a1-4)Gal(b1-4)GlcNAc
# Summary of the method: as §1
# [26] = target: GlcNAc(b1-3)Man
# Summary of the method: as §1
# [27] = target: GlcNAc6S(b1-3)Gal(b1-4)GlcNAc
# Summary of the method: as §1
# [28] = target: Man(a1-2)Man(a1-3)[Man(a1-2)Man(a1-6)]Man(a1-6)[Man(a1-2)Man(a1-2)Man(a1-3)]Man
# Summary of the method: as §1
# [29] = target: Neu5Ac(a2-3)Gal(b1-3)GalNAc
# Summary of the method: as §1
# [30] = target: Neu5Ac(a2-3)Gal(b1-3)GalNAc(b1-3)Gal(a1-4)Gal(b1-4)Glc
# Summary of the method: as §1
# [31] = target: Neu5Ac(a2-3)Gal(b1-3)GlcNAc(b1-2)Man(a1-3)[Neu5Ac(a2-3)Gal(b1-3)GlcNAc(b1-2)Man(a1-6)]Man(b1-4)GlcNAc(b1-4)GlcNAc
# Summary of the method: as §1
# [32] = target: Neu5Ac(a2-3)Gal(b1-3)GlcNAc(b1-3)GalNAc
# Summary of the method: as §1
# [33] = target: Neu5Ac(a2-3)Gal(b1-4)GlcNAc(b1-2)Man
# Summary of the method: as §1
# [34] = target: Neu5Ac(a2-3)Gal(b1-4)GlcNAc(b1-2)[Neu5Ac(a2-3)Gal(b1-4)GlcNAc(b1-4)]Man(a1-3)[GlcNAc(b1-4)][Neu5Ac(a2-3)Gal(b1-4)GlcNAc(b1-4)Man(a1-6)]Man(b1-4)GlcNAc(b1-4)GlcNAc
# Summary of the method: as §1
# [35] = target: Neu5Ac(a2-3)Gal(b1-4)GlcNAc(b1-3)Gal(b1-4)GlcNAc(b1-3)[Neu5Ac(a2-3)Gal(b1-4)GlcNAc(b1-3)Gal(b1-4)GlcNAc(b1-6)]GalNAc
# Summary of the method: as §1
# [36] = target: Neu5Ac(a2-3)Gal(b1-4)[Fuc(a1-3)]GlcNAc(b1-3)GalNAc
# Summary of the method: as §1
# [37] = target: Neu5Ac(a2-3)Gal6S(b1-4)GlcNAc
# Summary of the method: as §1
# [38] = target: Neu5Ac(a2-6)Gal(b1-4)GlcNAc(b1-2)Man(a1-3)Man(b1-4)GlcNAc(b1-4)GlcNAc
# Summary of the method: as §1
# [39] = target: Neu5Ac(a2-6)Gal(b1-4)GlcNAc(b1-3)Gal(b1-3)GlcNAc
# Summary of the method: as §1
# [40] = target: Neu5Ac(a2-6)GlcNAc(b1-4)GlcNAc(b1-4)GlcNAc
# Summary of the method: as §1
# [41] = target: Neu5Gc(a2-3)Gal(b1-4)GlcNAc
# Summary of the method: as §1
binder,measurement,setting,value
B1,glycan array binding signal (z-score),[1],0.285
same,glycan array binding signal (z-score),[2],2.88
same,glycan array binding signal (z-score),[3],4.77
same,glycan array binding signal (z-score),[4],-0.355
same,glycan array binding signal (z-score),[5],-0.291
same,glycan array binding signal (z-score),[6],-0.178
same,glycan array binding signal (z-score),[7],3.28
same,glycan array binding signal (z-score),[8],1.43
same,glycan array binding signal (z-score),[9],-0.279
same,glycan array binding signal (z-score),[10],8.86
same,glycan array binding signal (z-score),[11],-0.063
same,glycan array binding signal (z-score),[12],0.144
same,glycan array binding signal (z-score),[13],-0.311
same,glycan array binding signal (z-score),[14],-0.218
same,glycan array binding signal (z-score),[15],-0.331
same,glycan array binding signal (z-score),[16],-0.216
same,glycan array binding signal (z-score),[17],9.66
same,glycan array binding signal (z-score),[18],-0.113
same,glycan array binding signal (z-score),[19],4.76
same,glycan array binding signal (z-score),[20],-0.233
same,glycan array binding signal (z-score),[21],5.97
same,glycan array binding signal (z-score),[22],-0.314
same,glycan array binding signal (z-score),[23],-0.272
same,glycan array binding signal (z-score),[24],-0.276
same,glycan array binding signal (z-score),[25],-0.432
same,glycan array binding signal (z-score),[26],4.99
same,glycan array binding signal (z-score),[27],-0.273
same,glycan array binding signal (z-score),[28],-0.359
same,glycan array binding signal (z-score),[29],-0.292
same,glycan array binding signal (z-score),[30],-0.326
same,glycan array binding signal (z-score),[31],7.16
same,glycan array binding signal (z-score),[32],-0.01
same,glycan array binding signal (z-score),[33],5.08
same,glycan array binding signal (z-score),[34],-0.253
same,glycan array binding signal (z-score),[35],-0.158
same,glycan array binding signal (z-score),[36],0.545
same,glycan array binding signal (z-score),[37],-0.482
same,glycan array binding signal (z-score),[38],-0.224
same,glycan array binding signal (z-score),[39],-0.344
same,glycan array binding signal (z-score),[40],3.75
same,glycan array binding signal (z-score),[41],-0.214
